Among the data in PubChem BioAssay AID1986 (Sanford-Burnham Center for Chemical Genomics, 2009) are inhibition values, retold here.

Among all 290,000 compounds or so, about 890 (0.31%) were called active. Rule as the data show it: active = inhibition mostly above about 52% (no sharp cut-off); inactive = mostly below about 76%. The full list was thinned out, with actives kept by preference.

The inhibition is the drop in the measured response relative to a control, in per cent.

The nature of this test: cell-free HIV fusion peptide-binding blockers – biochemical, uHTS, fluorescence dequenching, primary screen (AID 1986). Conditions: 30 min, stronger effect = higher value.
The mark [1] stands for this setting: measured here: repeat confirmation average inhibition, at 18.6 µM.

Take `CCOC(=O)C1=C(C)NC(=O)NC1c1ccc(OCC(=O)OC)c(OC)c1` (stereo not drawn): the inhibition (at 20 µM) was -0.4% (inactive). `COc1cc(/C=C2\S/C(=N/S(=O)(=O)c3ccccc3)NC2=O)c([N+](=O)[O-])cc1OC`: the inhibition reads like this: (at 20 µM) 59.3% (inactive); under setting [1], 33.8%. Turning to `CCOC(=O)/C(=C/C1=CC(=C/N(C)C)/C(=O)O1)C(C)=O`, the inhibition is, setting by setting: (at 20 µM) 59.4% (active); under setting [1], 65.4%. Regarding `O=C(O)CCCCCN1C(=O)/C(=C/c2ccncc2)SC1=S`, the inhibition (at 20 µM) was 9.2% (inactive). As for `O=C(NN1C(=O)/C(=C/C=C/c2ccco2)SC1=S)c1ccncc1`, the inhibition (at 20 µM) is 68.5% (active). On the same count and under the same terms, the figure for `O=c1c(-c2nc3ccccc3o2)c2oc3ccccc3n2c2ccccc12` is -2.3% (inactive); for `Cc1c(C(=O)NC(c2ccccn2)C(F)(F)F)oc2c(F)cccc12` (stereo not drawn) it is 0.9% (inactive); for `CCCCCC/C(C)=C1/SC(=S)NC1=O` it is 24.4% (inactive). `CCc1cccc(NC(=O)CCS(=O)(=O)c2cc3c(cc2C)NC(=O)CO3)c1`: the inhibition (at 20 µM) is 0.8% (inactive). Take `C=CCCC(=O)N1CCC(n2nccc2NC(=O)CCCc2ccccc2)CC1`: the inhibition (at 20 µM) is -2.2% (inactive). Same read-out and setting: the figure for `CCC(C)NC(=O)COC(=O)c1cccnc1Nc1ccccc1F` (stereo not drawn) is 0.1% (inactive). On the same count and under the same terms, the figure for `CCN(CC)CCCNC(=O)CNC(=S)N(CCCN1CCOCC1)Cc1cccs1` is -0.5% (inactive); for `O=C(O)c1cccc(NC(=S)N/N=C/c2cccc(O)c2)c1` it is 1.3% (inactive); for `Clc1ccc(Cc2noc(-c3cccs3)n2)cc1` it is 1.2% (inactive).

Regarding `CCOC(=O)/C(C#N)=C\c1ccc(N2CCN(C)CC2)cc1`, the inhibition (at 20 µM) is 4% (inactive). For the compound `CN1Cc2sc(NC(=S)NC(=O)c3ccccc3)c(C#N)c2CC1(C)C`, where the note is “at 20 µM”, the inhibition is 70.3% (active). In the case of `COc1cc(/C=C2/C(=N)N3C(=NC2=O)SN=C3S(C)(=O)=O)ccc1OC(=O)c1ccco1`, the inhibition is, setting by setting: (at 20 µM) 58.3% (inactive); under setting [1], 49.7%.

On to `COc1ccccc1C(=O)Nc1ccccn1`, for which the inhibition (at 20 µM) is 0.9% (inactive).

Turning to `CCCC1=C/C(=C/c2ccc(-c3ccccc3OC)o2)C(=O)O1`, for the setting “at 20 µM”, the inhibition was 32% (inactive). On to `O=C(c1sc2ccccc2c1Cl)N1CCN(CCc2ccccn2)CC1`, for which the inhibition (at 20 µM) was -0.9% (inactive). Take `Cc1ccccc1N1C(=O)c2cccc3c(N(C)CCO)ccc(c23)C1=O`: the inhibition (at 20 µM) is 2.4% (inactive). The same measure, in the same setting: the figure for `CC1(C)CC(=O)C2=C(C1)N(c1ccc(F)cc1)C(=O)C2(NC(=O)c1ccccc1)C(F)(F)F` (stereo not drawn) is -0.9% (inactive). Same read-out and setting: the figure for `O=c1c(Cl)c2oc3ccccc3nc-2c2ccccc12` is 50.8% (active). Take `CCOc1cc(CNCCCN2CCOCC2)cc(Br)c1OCc1ccccc1Cl`: where the note is “at 20 µM”, the inhibition is 0.9% (inactive). Turning to `NC(=O)N/N=C/c1c(Sc2nnnn2-c2ccccc2)nc2ccccn2c1=O`, the inhibition (at 20 µM) was 0% (inactive). In the case of `CN(C)CCCN1C(=O)C2CCc3[nH]c4ccccc4c3C2C1=O` (stereo not drawn), the inhibition (at 20 µM) was -1% (inactive). Regarding `COc1ccc(-c2cc(-c3ccco3)[nH]c(=O)c2C#N)cc1OC`, under “at 20 µM”, the inhibition was 40.7% (inactive). For the compound `Cc1oc2cc3oc(=O)cc(C)c3cc2c1C`, the inhibition (at 20 µM) was 1% (inactive). Still for that read-out and setting: the figure for `Nc1ccc(Cc2ccc(N)c(C(=O)O)c2)cc1C(=O)O` is 5.8% (inactive); for `O=C(CN1C(=O)/C(=C/c2ccco2)SC1=S)Nc1ccc(C(=O)O)c(O)c1` it is 76.4% (active). In the case of `Cc1c(Br)c(=O)oc2c(Br)c(O)c(O)cc12`, the inhibition (at 20 µM) was 30.9% (inactive).

On to `O=c1c2cn[nH]c2[nH]c(=S)n1-c1ccccc1`, for which the inhibition (at 20 µM) is 1.4% (inactive).

Take `CN(C)c1ccc(O)c2c1CC1CC3[C@@H](N(C)C)C(=O)C(C(N)=O)=C(O)[C@]3(O)C(=O)C1=C2O` (stereo partly drawn): the inhibition was 54% (inactive) (at 20 µM) and 4.9% under setting [1]. With `CCCCCCCCCC[n+]1cccc(C(=O)N(CC)CC)c1`, where the note is “at 20 µM”, the inhibition was 3% (inactive). For the compound `O=C(COc1ncnc2ccccc12)Nc1cccc([N+](=O)[O-])c1`, the inhibition (at 20 µM) was 0.9% (inactive). Take `CCOC(=O)c1c(-c2ccccc2)csc1NC(=O)/C(C#N)=C/c1ccc(OC)c(OC)c1`: the inhibition (at 20 µM) was 24.6% (inactive). Consider `CC(=O)c1cc(NC(=O)c2cccc(C(F)(F)F)c2)c(=O)oc1/C=C/N(C)C`, for which the inhibition was 75.6% (active) (at 20 µM) and 91.6% under setting [1]. Take `COc1ccc(/C=C2\N=C(C)OC2=O)cc1OC`: where the note is “at 20 µM”, the inhibition is 0.7% (inactive). Regarding `COc1ccccc1N1C(=O)c2cccc3c(N(C)CCO)ccc(c23)C1=O`, the inhibition was 64% (active) (at 20 µM) and 61.6% under setting [1]. As to `COC(=O)c1ccc(=O)c2nc3/c(=C/O)c(O)cc(=O)c3[nH]c12`, the inhibition (at 20 µM) was 56.3% (active).

Regarding `Cc1c(C(=O)Nc2ccccc2)cn2c(nc3ccccc32)c1C#N`, the inhibition (at 20 µM) is 3.1% (inactive).

Turning to `CCN(CC)c1ccc(-c2nc3cnccc3n2C)cc1`, where the note is “at 20 µM”, the inhibition is 0.4% (inactive).

For the compound `CC(C)NCc1cc(Br)ccc1OCc1ccccc1`, the inhibition (at 20 µM) is 0.8% (inactive).

For `CN(C)c1ccc(/C=C(/C#N)C(=O)NCc2ccccc2)o1`, the inhibition (at 20 µM) is 134% (inactive). On the same count and under the same terms, the figure for `CCC(=O)OCc1cc2cccc(C)c2[nH]c1=O` is -1.9% (inactive); for `CCc1nnc(NS(=O)(=O)c2ccc(NC(=S)NC(=O)/C=C/c3ccccc3)cc2)s1` it is 60.8% (active).

With `CN(C)CCN(C(=O)/C=C/c1cccs1)c1nc2c(F)cc(F)cc2s1`, for the setting “at 20 µM”, the inhibition is 56.7% (active).
